This is one part of the list. Activity calls are given as the source filed them.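 Rule for the calls: active = inhibition reaching about 45% at 4 µM in either replicate (limit read from the data); inactive = the rest.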
Experiment: lowers stimulated NF-kB luciferase signal in Jurkat – cell-based, luminescence, single concentration, T-cell NF-kB inhibitor project, confirmation (AID 435020);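 note: plate controls were PMA/ionomycin stimulated DMSO wells for no effect and unstimulated DMSO wells for full effect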
Settings: PMA/ionomycin-induced, 16 h, at 4 µM, hits give high values

| SMILES | inhibition |
| --- | --- |
| CCCc1cc(C(=O)Nc2ccc(Cl)cn2)cs1 | -104% (inactive) |
| CCN1/C(=C\c2ccc3ccccc3[n+]2CC)Sc2cc(C)ccc21 | 67.4% (active) |
| COc1ccc(-n2nnnc2-c2nc3ccccc3s2)cc1 | -67.2% (inactive) |
| Cc1cccc(/C(N)=N/OC(=O)c2ccccc2Cl)c1 | -97.8% (inactive) |
| COc1cccc(/C=N/NC(=O)c2[nH]nc3c2CCc2ccccc2-3)c1O | 39.9% (inactive) |
| Cc1cc(C(=O)OCC(=O)NCc2ccco2)c(C)n1-c1ccccc1 | 6.4% (inactive) |
| CC[n+]1cc(C)ccc1/C=C/c1ccc(N(C)C)cc1 | 46% (inactive) |
| N/C(=N\OC(=O)N1c2ccccc2Sc2ccccc21)c1ccc(Br)cc1 | 6.45% (inactive) |
| O=C(Nc1nc2ccccc2s1)c1ccc2c(c1)OCO2 | -106% (inactive) |
| NC(=O)c1c(NC(=O)c2ccccc2)sc2c1CCCC2 | -110% (inactive) |
| COc1ccc(Nc2ncnc3ccc(Br)cc23)c(OC)c1 | 88.2% (active) |
| COc1ccc(Nc2nc(-c3ccccc3)cs2)cc1 | -140% (inactive) |
| CC1(C)CC(N2CCN(C(c3ccccc3)c3ccccc3)CC2)=CC(=[N+]2CCCCC2)C1 | 69.6% (active) |
| Clc1cccc(Cl)c1OCCOCCNCc1ccccc1 | 86.6% (active) |
| COc1ccccc1-n1nnnc1S(=O)(=O)Cc1ccc(Cl)cc1 | 26.5% (inactive) |
| COC(=O)Cc1[nH]n(-c2nc3ccccc3s2)c(=O)c1C(C)=Nc1ccc(OC)cc1 | 79.2% (active) |
| CCOc1[nH]n(-c2ccc(Cl)cc2)c(=O)c1C=Nc1ccc(O)cc1 | 6% (inactive) |
| C=C(C)C(=O)O[C@H]1C/C(C)=C\C(=O)/C=C(\C)[C@H](O)[C@@H]2OC(=O)C(=C)[C@@H]21 | 34.6% (inactive) |
| OCCCNc1nccc(-c2cc(Nc3cccc(Cl)c3)ncn2)n1 | 97% (active) |
| O=c1oc2ccccc2cc1-c1cn(-c2ccccc2)c(=S)[nH]1 | 80.8% (active) |
| Cn1ccc(=Nc2ccc(NC(=O)c3ccc(N=c4ccn(C)c5ccc([N+](=O)[O-])cc45)cc3)cc2)cc1 | -15.3% (inactive) |
| c1ccc2[nH]c(-c3nc4ccccc4[nH]3)nc2c1 | -90% (inactive) |
| NC(N)=N/N=C/c1ccc(OCc2ccc(Cl)cc2Cl)cc1 | -12.9% (inactive) |
| Cc1ccc(N/C=C/C(=O)c2ccccc2)cc1C | 3.3% (inactive) |
| COc1ccc(C2=Nn3c(nnc3-c3ccccc3OC)SC2)cc1OC1CCCC1 | 58% (active) |
| COc1ccc2cc1Oc1ccc(cc1)C[C@H]1c3cc(c(OC)cc3CCN1C)Oc1c(O)c(OC)cc3c1[C@H](C2)N(C)CC3 | 16.9% (inactive) |
| CC(C)(C)c1ccc(Oc2ccc(N)cc2)cc1 | 11.6% (inactive) |

From PubChem BioAssay
